From PubChem BioAssay (NCATS)
Where “and” joins values, the source holds several entries; their conditions need not be identical. Equal values may be shown once. Results filed as inconclusive are left out. Calls of active or inactive are those of the source. The call rests on the fitted dose curve; in most records, active means well fitted curve in the direction sought with a large enough effect; inconclusive means small, poorly fitted or top-dose-only effect, or another doubt; inactive means no such curve, though single readings can be large; an effect the other way counts as inactive or inconclusive.

What was measured:
[1] = qHTS Screen of the MIPE 4.0 Collection Against Ewings Sarcoma (RDES) (AID 1259252); further: nearly all actives have a fitted effect of over 35% in size; further: potency means the concentration at half of the fitted maximal effect
How it was run: (§1)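 Compound titrations go onto adherent log-phase cells 4 h after seeding, incubate 48 h at 37C, then CellTiter-Glo luminescence reports viability relative to DMSO and cell-free controls.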

[2] = qHTS Screen of the MIPE 4.0 Collection Against Ewings Sarcoma (TC71) (AID 1259253); further: nearly all actives have a fitted effect of over 40% in size; further: potency means the concentration at half of the fitted maximal effect
How it was run: as §1

[3] = P-glycoprotein substrates identified in KB-3-1 adenocarcinoma cell line, qHTS therapeutic library screen (AID 1346986); further: nearly all actives have a fitted effect of over 60% in size;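 further: potency means the concentration at half of the fitted maximal effect; potency is for cytotoxicity meaning loss of cell viability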
How it was run: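 Using luminescence to quantify ATP, parental and P-gp-overexpressing KB cells were compared after 72 h compound titration. KB-8-5-11 was also run with the P-gp inhibitor tariquidar.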

[4] = P-glycoprotein substrates identified in KB-8-5-11 adenocarcinoma cell line, qHTS therapeutic library screen (AID 1346987); further: nearly all actives have a fitted effect of over 65% in size; further: potency means the concentration at half of the fitted maximal effect
How it was run: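 In this qHTS, P-gp-rich KB-8-5-11 cells received library compounds across a concentration range. Viability was quantified by luminescence after 72 h at 37 degree C.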

[5] = NS1 protein of Zika virus - qHTS assay to identify small molecule inhibitors in human HEK 293 cells (AID 1347053); further: nearly all actives have a fitted effect of over 55% in size; further: potency means the concentration at half of the fitted maximal effect
How it was run: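 Read-out is a two-antibody TR-FRET for ZIKV NS1, normalized between uninfected cells and infected cells. Compound added 1 h before MR766 infection at MOI 0.5; human HEK 293 cells incubated 24 h, 37 C.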

[6] = qHTS Screen of the MIPE 4.0 Collection Against Ewings Sarcoma (EW8) (AID 1259255); further: nearly all actives have a fitted effect of over 35% in size; further: potency means the concentration at half of the fitted maximal effect
How it was run: as §1

[7] = qHTS Screen of the MIPE 4.0 Collection Against Ewings Sarcoma (TC32) (AID 1259256); further: nearly all actives have a fitted effect of over 45% in size; further: potency means the concentration at half of the fitted maximal effect
How it was run: as §1

[8] = Identifying Small Molecule Inhibitors of Pancreatic Cancer Stem Cells (Panc1, Spheroid) (AID 1259359);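 further: potency means the concentration at half of the fitted maximal effect; compound exposure lasted 48 h before reading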
How it was run: (§2)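 Viability is scored by CellTiter-Glo luminescence 48 h after dosing, expressed as percent activity against vehicle and no-cell references. Spheroid formats rely on cells cultured 14 days in stem cell media beforehand.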

[9] = Identifying Small Molecule Inhibitors of Pancreatic Cancer Stem Cells (A278, Adherent) (AID 1259361);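 further: viability read after 48 h compound exposure; nearly all actives have a fitted effect of over 35% in size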
How it was run: as §2

[10] = Identifying Small Molecule Inhibitors of Pancreatic Cancer Stem Cells (Panc1, Adherent) (AID 1259362); conditions: Potency: viability; further: potency means the concentration at half of the fitted maximal effect
How it was run: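 Adherent (2D) versus sphere (3D) formats; spheres generated 14 d in SCM beforehand. Compound transferred by pin tool after 4 h, 48 h incubation, CellTiter-Glo endpoint.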

[11] = qHTS assay to identify small molecule inhibitors of chordoma cells - UCH-2 (AID 1259356); further: series mostly up to about 46 µM
[12] = Identifying Small Molecule Inhibitors of Pancreatic Cancer Stem Cells (SN12C, Adherent) (AID 1259358);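 further: cell survival measured after 48 h of compound exposure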
How it was run: as §2

O=C(CO)N1CCC(c2[nH]nc(-c3ccc(Cl)cc3)c2-c2ccncn2)CC1
inactive: Potency [1] | Potency [2] | Potency [3] | Potency [4] | Potency [5]

CC(C)(C)c1[nH]cnc1C=c1[nH]c(=O)c(=Cc2ccccc2)[nH]c1=O
active: Potency [8] 0.0019 µM | IC50 (viability decrease) [9] 0.0166 µM | Potency [10] 0.0187 µM | Potency [4] 2.4 nM | Potency [5] 0.003 µM
inactive: Potency [1] | Potency [6] | Potency [7]

C[C@@H](O)[C@H]1C(=O)N2C(C(=O)OCOC(=O)C(C)(C)C)=C(SC3CN(C4=NCCS4)C3)[C@H](C)[C@H]12
inactive: Potency [1] | Potency [2] | Potency [4] | Potency [5]

COc1cc2c(cc1OC)CC(=O)N(CCCN(C)C[C@H]1Cc3cc(OC)c(OC)cc31)CC2
active: Potency [1] 16.6 µM | Potency [2] 16.6 µM
inactive: outcome [11] | Potency [12] | IC50 (viability decrease) [9] | Potency [10] | Potency [4] | Potency [5]

CN(C)CCCNC(=O)c1ccc(-c2cc(O)c3ncccc3c2)cc1
active: Potency [1] 16.6 µM | Potency [6] 14.8 µM | Potency [7] 14.8 µM | Potency [3] 18.4 µM
inactive: Potency [12] | Potency [5]

Cc1cnc(CNC(=O)c2c(=O)c3ccc(N4CCCN(C)CC4)nc3n3c2sc2ccccc23)cn1
inactive: Potency [7] | Potency [5]
active: Potency [1] 7.24 µM | Potency [2] 7.24 µM

O=C(Nc1cccc(Cl)c1)Nc1ncc(CCNc2ncnc3ccsc23)s1
active: Potency [1] 1.18 µM | Potency [6] 0.235 µM | Potency [7] 0.296 µM | Potency [10] 18.7 µM | Potency [4] 1160 nM
inactive: Potency [12] | Potency [5]

COc1ccc(-c2ccc3ncc4c(c3c2)n(-c2ccc(N3CCNCC3)c(C(F)(F)F)c2)c(=O)n4C)cn1
active: Potency [1] 0.0469 µM | Potency [2] 0.0059 µM | Potency [3] 0.0231 µM | Potency [4] 8.3 nM and 184 nM and 206 nM | Potency [5] 6.62 µM

CCCCc1ccc(NS(=O)(=O)c2ccc(C)c(C(=O)N3CCN(c4cccc(C)c4C)CC3)c2)cc1
active: Potency [2] 20.9 µM
inactive: Potency [1] | Potency [12]
